# Test results published in PubChem BioAssay (Tox21).
# Results filed as inconclusive are left out. A call without a number means that no potency is given here. The source made the active and inactive calls. The call rests on the fitted dose curve; in most records, active means well fitted cell-killing curve with a large enough effect in the repeat runs; inconclusive means weak or mixed curves, or effect the other way; inactive means flat fitted curve, though single readings scatter.
# What was measured:
# [1] = cAMP Responsive Elements (CRE) small molecule antagonists, cell-based qHTS assay: qHTS cell viability counter screen (AID 2060913); further: nearly all actives have a fitted effect of over 40% in size; further: potency means the concentration at half of the fitted maximal effect
# Method in brief: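 Steps: cells plated and held 18 hrs at 37 C/5% CO2; compounds and NKH477 (0.25 uM final) added; 3 hrs incubation; reporter substrate read; CellTiter-Glo added to measure cytotoxicity by luminescence.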
# [2] = cAMP Responsive Elements (CRE) small molecule agonists, cell-based qHTS assay: qHTS cell viability counter screen (AID 2060914); further: nearly all actives have a fitted effect of over 50% in size
# Method in brief: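 In the same wells as the reporter read, viability of CRE-bla HEK 293T cells was quantified by CellTiter-Glo luminescence after a 3 h compound exposure.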
Structure (SMILES),Potency [1],Potency [2],"viability change, negative = cytotoxic [1]","activity change, negative = cytotoxicity [2]"
CCCCCCCCCCCCO,inactive,inactive,–,–
Cc1cc(C)c(C)c(O)c1,inactive,inactive,–,–
Oc1c(I)cc(Cl)c2cccnc12,inactive,inactive,–,–
c1cc(C(c2ccc(OCC3CO3)cc2)c2ccc(OCC3CO3)cc2)ccc1OCC1CO1 (stereo not given),inactive,inactive,–,–
O=C(Nc1ccc(C(=O)O)c(O)c1)c1ccccc1,inactive,inactive,–,–
CN1N=C(C(N)=O)CCC1=O,inactive,inactive,–,–
O=Cc1cc2ccccc2o1,inactive,inactive,–,–
CCCCCCCC/C=C\CCCCCCCC(=O)N(CCO)CCO,inactive,inactive,–,–
CCCCCCCCC,inactive,inactive,–,–
COc1ccccc1N1CCN(CC(O)COc2cc(OC)c(OC)c(OC)c2)CC1 (stereo not given),inactive,inactive,–,–
Nc1ccc([N+](=O)[O-])c(N)c1,inactive,inactive,–,–
CN(C)CCOCCO,inactive,inactive,–,–
COC(=O)/C=C\C(=O)OC,inactive,inactive,–,–
Cc1cc(O)c2c(c1)C(=O)c1cc(O)cc(O)c1C2=O,inactive,inactive,–,–
CC1=C(C(=O)O)N2C(=O)[C@@H](NC(=O)[C@H](N)C3=CCC=CC3)[C@H]2SC1,inactive,inactive,–,–
CC(=O)c1ccccc1O,inactive,inactive,–,–
CC(=O)C(C)O (stereo not given),inactive,inactive,–,–
CCc1cc2cc(OC)c(OC)cc2c(Cc2ccccc2)n1,inactive,inactive,–,–
O=C1OC2(c3ccc(O)cc3Oc3cc(O)ccc32)c2ccccc21,inactive,inactive,–,–
CC(=O)CC(C)C,inactive,inactive,–,–
C=CC(C)CCC=C(C)C (stereo not given),inactive,inactive,–,–
CCCCCCCC(=O)O,inactive,inactive,–,–
Nc1ccc(S(=O)(=O)Nc2ccccc2)cc1,inactive,inactive,–,–
NCCCN1CCOCC1,inactive,inactive,–,–

Structure (SMILES),Potency [1],Potency [2],"viability change, negative = cytotoxic [1]","activity change, negative = cytotoxicity [2]"
CCOc1ccccc1O,inactive,inactive,–,–
Nc1cccc2c(=O)[nH][nH]c(=O)c12,inactive,inactive,–,–
CCCCC1CCC(=O)O1 (stereo not given),inactive,inactive,–,–
CC(=O)c1cccc([N+](=O)[O-])c1,inactive,inactive,–,–
Nc1nc2c(ncn2COC(CO)CO)c(=O)[nH]1,inactive,inactive,–,–
CNNCc1ccc(C(=O)NC(C)C)cc1,inactive,inactive,–,–
CN1CCN(c2cc3c(nn2)Oc2ccccc2N3C)CC1,–,–,4.41% [at 18.9 µM] (inactive),1.04% [at 18.9 µM] (inactive)
CC(=O)Oc1ccc(C)cc1,inactive,inactive,–,–
Cc1occc1C(=O)Nc1ccc(C(=O)N2CCC(F)(F)/C(=C\C(=O)N3CCC(N4CCCCC4)CC3)c3ccccc32)cc1,inactive,inactive,–,–
CCCCCCCC(=O)OCC(COC(=O)CCCCCCC)OC(=O)CCCCCCC,inactive,inactive,–,–
CCC(=O)O[C@]1(C(=O)CCl)[C@@H](C)C[C@H]2[C@@H]3CCC4=CC(=O)C=C[C@]4(C)[C@@]3(F)[C@@H](O)C[C@@]21C,inactive,inactive,–,–
OC(C#CCN1CCCC1)(c1ccccc1)c1ccccc1,inactive,inactive,–,–
Cc1cccc(N)n1,inactive,inactive,–,–
O=c1[nH]c2ccccc2c(=O)n1CCCl,inactive,inactive,–,–
CCCCCCCCCCCC[N+](C)(C)CCCCCCCCCCCC,40.3 µM (active),inactive,–,–
c1ccc2sc(SSN3CCOCC3)nc2c1,inactive,inactive,–,–
CN1CCC(=C2c3ccccc3CC(=O)c3sccc32)CC1,inactive,inactive,–,–
c1ccc(-c2ccccc2-c2ccccc2)cc1,inactive,inactive,–,–
CC1(C)S[C@@H]2[C@H](NC(=O)C(C(=O)O)c3ccccc3)C(=O)N2[C@H]1C(=O)O (stereo not given in full),inactive,inactive,–,–
CCCCCCCCNC,inactive,inactive,–,–
COc1ccc(OC)c(C(O)CNC(=O)CN)c1 (stereo not given),inactive,inactive,–,–
Nc1ccc([N+](=O)[O-])c(C(F)(F)F)c1,inactive,inactive,–,–
O=C(O)CC(C(=O)O)C(CC(=O)O)C(=O)O (stereo not given),inactive,inactive,–,–
CCCCC/C=C\C/C=C\CCCCCCCC(=O)OC,inactive,inactive,–,–

Structure (SMILES),Potency [1],Potency [2],"viability change, negative = cytotoxic [1]","activity change, negative = cytotoxicity [2]"
Nc1nc(-c2ccc([N+](=O)[O-])cc2)cs1,inactive,inactive,–,–
CSc1ccc2c(c1)C(N1CCN(C)CC1)Cc1ccccc1S2 (stereo not given),inactive,inactive,–,–
C=C(C)C(=O)OCCOCCOCCOC(=O)C(=C)C,inactive,inactive,–,–
CCCC(=O)OCCC(C)CCC=C(C)C (stereo not given),inactive,inactive,–,–
CO[Si](C)(C)OC,inactive,inactive,–,–
CCCS(=O)c1ccc2nc(NC(=O)OC)[nH]c2c1 (stereo not given),inactive,inactive,–,–
COC(=O)c1cc(Cl)cc(Cl)c1,inactive,inactive,–,–
Cc1ccccn1,inactive,inactive,–,–
O=S(=O)(O)c1ccc(O)c2ncccc12,inactive,inactive,–,–
CCOC(=O)CCC(=O)OCC,inactive,inactive,–,–
C/C=C/C=N/NC(=O)c1ccncc1,inactive,inactive,–,–
CCOCCC(=O)OCC,inactive,inactive,–,–
CC(C)C(=O)OC/C=C/c1ccccc1,inactive,inactive,–,–
N[C@@H](CCC(=O)Nc1ccc([N+](=O)[O-])cc1)C(=O)O,inactive,inactive,–,–
Clc1ccc(Sc2cc(Cl)c(Cl)cc2Cl)cc1,inactive,inactive,–,–
CN(C(=O)CCCOc1ccc2[nH]c(=O)ccc2c1)C1CCCCC1,inactive,inactive,–,–
CCNc1cc(O)ccc1C,inactive,inactive,–,–
Nc1ccc(F)cc1,inactive,inactive,–,–
CN1CCN(C(c2ccccc2)c2ccccc2)CC1,inactive,inactive,–,–
CC(=O)[C@@]1(O)CC[C@H]2[C@@H]3C[C@H](C)C4=CC(=O)C=C[C@]4(C)[C@@]3(F)[C@@H](O)C[C@@]21C,inactive,inactive,–,–
ON=C1CCCCC1,inactive,inactive,–,–
COc1cccc(N(C)C(=S)Oc2ccc3c(c2)CCCC3)n1,inactive,inactive,–,–
NC(N)=NC(=O)c1nc(Cl)c(N)nc1N,inactive,inactive,–,–
COc1ccc(CN(CCN(C)C)c2ncccn2)cc1,inactive,inactive,–,–

Structure (SMILES),Potency [1],Potency [2],"viability change, negative = cytotoxic [1]","activity change, negative = cytotoxicity [2]"
c1ccc(-c2ccc(-c3ccccc3)cc2)cc1,–,–,0.929% [at 18.9 µM] (inactive),0.504% [at 18.9 µM] (inactive)
C#CC(C)(CC)OC(=O)c1ccccc1C(=O)O (stereo not given),inactive,inactive,–,–
O=C(NCCO[N+](=O)[O-])c1cccnc1,inactive,inactive,–,–
C[C@@H]1C[C@H]2[C@@H]3CCC4=CC(=O)C=C[C@]4(C)[C@@]3(F)[C@@H](O)C[C@]2(C)[C@@]1(O)C(=O)COC(=O)c1ccncc1,inactive,inactive,–,–
CC1(C)CC(N)CC(C)(CN)C1 (stereo not given),inactive,inactive,–,–
Cc1cnc(C)c(C)n1,inactive,inactive,–,–
O=c1oc2c(O)c(O)cc3c(=O)oc4c(O)c(O)cc1c4c23,–,–,2.4% [at 18.9 µM] (inactive),-1.77% [at 18.9 µM] (inactive)
CCOC(=O)Cn1cccc1-c1nc(-c2ccc(OC)cc2)c(-c2ccc(OC)cc2)s1,inactive,inactive,–,–
C#CCN(C)Cc1ccccc1,inactive,inactive,–,–
CCC(=O)CC(C)CC (stereo not given),–,–,-1.01% [at 0.349 µM] (inactive),6.36% [at 0.349 µM] (inactive)
CCCCCCNC(=O)n1cc(F)c(=O)[nH]c1=O,inactive,inactive,–,–
C=CCCCCCCCC,inactive,inactive,–,–
CCCCc1ccc2nc(NC(=O)OC)[nH]c2c1,inactive,inactive,–,–
S=c1nccc[nH]1,inactive,inactive,–,–
CC(=O)SCC(CC(=O)c1ccc(C)cc1)C(=O)O (stereo not given),inactive,inactive,–,–
COc1ccccc1Oc1c(NS(=O)(=O)c2ccc(C(C)(C)C)cc2)nc(-c2ncccn2)nc1OCCO,inactive,inactive,–,–
C[C@]12C=CC(=O)C=C1CC[C@H]1[C@@H]3C[C@@H](O)[C@](O)(C(=O)CO)[C@@]3(C)C[C@H](O)[C@@]12F,inactive,inactive,–,–
CC(C)(C)NCCO,inactive,inactive,–,–
O=C(O)CCCc1c[nH]c2ccccc12,inactive,inactive,–,–
O=P(O)(O)Oc1ccccc1,inactive,inactive,–,–
OC[C@H]1O[C@@H](OCCc2ccc(O)cc2)[C@H](O)[C@@H](O)[C@@H]1O,inactive,inactive,–,–
Nc1ccc(N=Nc2ccccc2)c(N)c1,inactive,inactive,–,–
CC(COc1ccccc1)NN (stereo not given),inactive,inactive,–,–
COC(=O)CCS,inactive,inactive,–,–

Structure (SMILES),Potency [1],Potency [2],"viability change, negative = cytotoxic [1]","activity change, negative = cytotoxicity [2]"
CCC(CO)CO,inactive,inactive,–,–
CCCCCC(C)OC(=O)COc1ccc(Cl)c2cccnc12 (stereo not given),inactive,inactive,–,–
BrCc1cccc(Oc2ccccc2)c1,inactive,inactive,–,–
CCOc1ccc2nc(N)sc2c1,inactive,inactive,–,–
NCCS,inactive,inactive,–,–
Cc1ccc(Cl)cc1,inactive,inactive,–,–
C=CC(=O)NCOCC(C)C,inactive,inactive,–,–
CC(C)COC(=O)c1ccccc1,inactive,inactive,–,–
O=C(OCC(COC(=O)c1ccccc1)(COC(=O)c1ccccc1)COC(=O)c1ccccc1)c1ccccc1,inactive,inactive,–,–
CC12CCC(CC1=O)C2(C)C (stereo not given),inactive,inactive,–,–
CC1=NN(c2ccc(C(=O)O)cc2)C(=O)C1,inactive,inactive,–,–
Nc1nc(N)c2nc(-c3ccccc3)c(N)nc2n1,inactive,inactive,–,–
C=CCOc1cc(Cl)ccc1C(=O)NCCN(CC)CC,inactive,inactive,–,–
COC(=O)CCCCCCCC(=O)OC,inactive,inactive,–,–
Nc1cccc(N)n1,inactive,inactive,–,–
CC(=O)[C@@]1(O)CC[C@H]2[C@@H]3CCC4=CC(=O)CC[C@]4(C)[C@H]3CC[C@@]21C,inactive,inactive,–,–
C=C(C)C(=O)OCc1ccccc1,inactive,inactive,–,–
CC1(C)C(=O)N(Br)C(=O)N1Cl,inactive,inactive,–,–
C=C[Si](OCCOC)(OCCOC)OCCOC,inactive,inactive,–,–
N[C@@H](Cc1c[nH]c2ccc(O)cc12)C(=O)O,inactive,inactive,–,–
CCc1c(C)[nH]c2c1C(=O)C(CN1CCOCC1)CC2 (stereo not given),inactive,inactive,–,–
Cc1ccccc1C,inactive,inactive,–,–
CCCCC(CC)CN (stereo not given),inactive,inactive,–,–
CCCCS(=O)(=O)N[C@@H](Cc1ccc(OCCCCC2CCNCC2)cc1)C(=O)O,inactive,inactive,–,–
